How the values were obtained:
Assay in all cases: log2 ratio of Biotin-Ahx-Ub-VS probe labelling (fragment/DMSO); higher = less target engagement (more negative = stronger competition), active = hit call of the paper (q ≤ 0.05, log2 ratio ≤ -1)
Settings in all cases: compound concentration: 200 uM; treatment time: 3 h
USP19 = biological target: T1, USP19 (UniProt O94966)
T1 sequence (whole entry): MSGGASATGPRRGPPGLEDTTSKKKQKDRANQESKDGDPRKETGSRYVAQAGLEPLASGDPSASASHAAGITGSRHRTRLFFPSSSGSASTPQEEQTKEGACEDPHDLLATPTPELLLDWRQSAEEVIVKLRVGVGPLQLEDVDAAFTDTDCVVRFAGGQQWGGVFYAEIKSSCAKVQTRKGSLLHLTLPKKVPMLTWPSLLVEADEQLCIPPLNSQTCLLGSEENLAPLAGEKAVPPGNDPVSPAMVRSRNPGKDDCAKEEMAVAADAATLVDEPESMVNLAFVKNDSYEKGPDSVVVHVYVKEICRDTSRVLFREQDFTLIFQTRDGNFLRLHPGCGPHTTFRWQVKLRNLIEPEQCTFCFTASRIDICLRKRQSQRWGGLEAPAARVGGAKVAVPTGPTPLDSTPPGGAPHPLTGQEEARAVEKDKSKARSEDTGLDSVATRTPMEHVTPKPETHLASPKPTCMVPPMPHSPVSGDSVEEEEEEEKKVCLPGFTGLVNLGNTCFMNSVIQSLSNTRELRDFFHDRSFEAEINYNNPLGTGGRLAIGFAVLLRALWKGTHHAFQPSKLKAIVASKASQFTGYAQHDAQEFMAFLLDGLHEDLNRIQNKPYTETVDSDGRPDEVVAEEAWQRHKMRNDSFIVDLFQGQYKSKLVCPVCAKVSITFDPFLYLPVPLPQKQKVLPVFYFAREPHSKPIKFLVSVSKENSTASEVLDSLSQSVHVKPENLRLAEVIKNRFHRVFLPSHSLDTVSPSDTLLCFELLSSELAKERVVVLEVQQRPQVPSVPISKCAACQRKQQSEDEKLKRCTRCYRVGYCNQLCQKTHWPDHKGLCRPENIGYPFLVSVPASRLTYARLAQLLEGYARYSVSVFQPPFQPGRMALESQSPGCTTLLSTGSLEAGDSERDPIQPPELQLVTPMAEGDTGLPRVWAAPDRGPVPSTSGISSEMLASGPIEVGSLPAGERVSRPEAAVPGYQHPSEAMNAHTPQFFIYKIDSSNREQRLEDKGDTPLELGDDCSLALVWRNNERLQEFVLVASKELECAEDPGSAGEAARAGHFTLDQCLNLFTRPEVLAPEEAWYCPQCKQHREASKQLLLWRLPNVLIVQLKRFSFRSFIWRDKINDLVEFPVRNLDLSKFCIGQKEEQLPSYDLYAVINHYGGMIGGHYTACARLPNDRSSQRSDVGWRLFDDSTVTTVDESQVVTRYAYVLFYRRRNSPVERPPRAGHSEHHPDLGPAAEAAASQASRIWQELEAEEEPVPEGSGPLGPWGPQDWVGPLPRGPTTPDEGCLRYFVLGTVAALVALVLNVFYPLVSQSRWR
How it was run: (§1)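 Each value is an average log2 ratio of fragment to vehicle, tested by unpaired t-test. The underlying Spectronaut label-free quantities were global-median-normalised, and only proteins with ≥2 unique peptides were included. Triplicate HEK293T lysate samples (495 µg) were exposed to fragment at 200 µM or vehicle for 3 h, then to Biotin-Ahx-Ub-VS at 0.5 µM final for 1 h, before NeutrAvidin enrichment of labelled DUBs, LysC and trypsin digestion, and diaPASEF LC-MS/MS.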

USP22 = biological target: T2, USP22 (UniProt Q9UPT9)
T2 sequence (whole entry): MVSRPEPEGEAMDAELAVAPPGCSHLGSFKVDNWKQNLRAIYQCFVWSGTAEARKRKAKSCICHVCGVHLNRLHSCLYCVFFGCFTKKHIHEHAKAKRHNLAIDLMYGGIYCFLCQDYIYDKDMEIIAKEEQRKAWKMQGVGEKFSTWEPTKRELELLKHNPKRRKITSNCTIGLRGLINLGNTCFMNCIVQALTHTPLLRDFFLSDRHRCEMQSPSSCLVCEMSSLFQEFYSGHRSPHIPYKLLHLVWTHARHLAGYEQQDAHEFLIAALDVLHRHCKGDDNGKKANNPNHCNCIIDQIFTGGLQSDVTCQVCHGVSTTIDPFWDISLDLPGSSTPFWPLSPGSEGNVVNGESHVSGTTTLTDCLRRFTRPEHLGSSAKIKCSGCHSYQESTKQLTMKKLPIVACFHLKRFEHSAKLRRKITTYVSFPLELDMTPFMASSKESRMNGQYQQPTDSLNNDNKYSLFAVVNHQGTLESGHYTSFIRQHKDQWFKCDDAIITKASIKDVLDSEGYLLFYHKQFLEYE
How it was run: as §1

USP24 = USP24 (UniProt Q9UPU5)
How it was run: as §1

USP25 = biological target: T3, USP25 (UniProt Q9UHP3)
T3 sequence (whole entry): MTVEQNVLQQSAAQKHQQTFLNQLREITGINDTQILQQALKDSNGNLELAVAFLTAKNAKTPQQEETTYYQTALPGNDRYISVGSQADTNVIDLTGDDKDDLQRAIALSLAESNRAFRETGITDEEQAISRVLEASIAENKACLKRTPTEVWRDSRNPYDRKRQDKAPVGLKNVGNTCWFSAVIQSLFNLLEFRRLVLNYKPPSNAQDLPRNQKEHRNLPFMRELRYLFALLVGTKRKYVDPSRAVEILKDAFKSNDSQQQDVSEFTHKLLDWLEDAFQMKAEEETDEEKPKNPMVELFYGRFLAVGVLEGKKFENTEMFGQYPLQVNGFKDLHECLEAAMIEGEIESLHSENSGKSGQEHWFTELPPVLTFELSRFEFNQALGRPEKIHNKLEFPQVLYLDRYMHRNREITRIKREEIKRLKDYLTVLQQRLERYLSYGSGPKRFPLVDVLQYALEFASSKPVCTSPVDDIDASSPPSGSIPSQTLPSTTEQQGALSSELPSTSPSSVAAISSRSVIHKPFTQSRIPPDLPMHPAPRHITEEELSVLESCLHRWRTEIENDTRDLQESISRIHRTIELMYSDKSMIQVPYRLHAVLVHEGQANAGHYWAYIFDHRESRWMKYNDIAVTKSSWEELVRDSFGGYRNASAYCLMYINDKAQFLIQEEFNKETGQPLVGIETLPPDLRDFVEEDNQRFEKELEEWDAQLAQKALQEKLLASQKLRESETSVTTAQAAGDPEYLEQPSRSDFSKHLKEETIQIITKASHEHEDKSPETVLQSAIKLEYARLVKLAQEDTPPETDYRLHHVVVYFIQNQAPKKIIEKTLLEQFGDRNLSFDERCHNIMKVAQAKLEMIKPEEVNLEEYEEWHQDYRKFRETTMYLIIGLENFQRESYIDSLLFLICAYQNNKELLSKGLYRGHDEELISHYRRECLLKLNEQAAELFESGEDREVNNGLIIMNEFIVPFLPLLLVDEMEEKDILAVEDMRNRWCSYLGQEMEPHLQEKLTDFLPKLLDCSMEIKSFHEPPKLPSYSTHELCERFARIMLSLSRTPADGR
How it was run: as §1

USP28 = biological target: T4, USP28 (UniProt Q96RU2)
T4 sequence (whole entry): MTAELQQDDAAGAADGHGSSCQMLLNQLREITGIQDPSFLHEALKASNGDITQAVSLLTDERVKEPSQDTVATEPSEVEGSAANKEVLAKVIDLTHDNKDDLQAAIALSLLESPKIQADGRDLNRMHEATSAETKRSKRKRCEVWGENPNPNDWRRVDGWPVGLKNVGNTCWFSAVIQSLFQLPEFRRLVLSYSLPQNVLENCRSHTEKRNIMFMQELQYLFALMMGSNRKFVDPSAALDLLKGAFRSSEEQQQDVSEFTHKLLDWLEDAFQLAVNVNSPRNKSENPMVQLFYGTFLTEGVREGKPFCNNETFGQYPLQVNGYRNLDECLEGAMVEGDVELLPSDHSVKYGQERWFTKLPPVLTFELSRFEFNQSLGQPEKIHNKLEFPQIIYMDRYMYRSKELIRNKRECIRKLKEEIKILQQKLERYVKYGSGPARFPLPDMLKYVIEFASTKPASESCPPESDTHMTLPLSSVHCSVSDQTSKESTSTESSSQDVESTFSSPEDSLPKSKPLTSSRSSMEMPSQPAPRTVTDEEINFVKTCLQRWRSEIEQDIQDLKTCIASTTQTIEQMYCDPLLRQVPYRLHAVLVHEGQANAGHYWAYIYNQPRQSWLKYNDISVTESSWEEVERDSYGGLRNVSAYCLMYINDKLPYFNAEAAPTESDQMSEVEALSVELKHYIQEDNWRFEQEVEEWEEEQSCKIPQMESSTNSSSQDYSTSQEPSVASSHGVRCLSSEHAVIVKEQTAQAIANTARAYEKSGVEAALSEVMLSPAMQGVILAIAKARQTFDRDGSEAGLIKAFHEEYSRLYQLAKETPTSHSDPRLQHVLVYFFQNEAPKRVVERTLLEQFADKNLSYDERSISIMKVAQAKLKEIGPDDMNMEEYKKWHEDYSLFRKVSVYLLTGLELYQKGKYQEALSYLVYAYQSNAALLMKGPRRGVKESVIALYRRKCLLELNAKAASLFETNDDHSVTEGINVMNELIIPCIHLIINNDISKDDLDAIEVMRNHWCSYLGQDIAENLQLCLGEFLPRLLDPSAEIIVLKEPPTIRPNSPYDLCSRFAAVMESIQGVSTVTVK
How it was run: as §1

Measured: log2 ratio of Biotin-Ahx-Ub-VS probe labelling

Chain of USP24 (Q9UPU5 whole entry): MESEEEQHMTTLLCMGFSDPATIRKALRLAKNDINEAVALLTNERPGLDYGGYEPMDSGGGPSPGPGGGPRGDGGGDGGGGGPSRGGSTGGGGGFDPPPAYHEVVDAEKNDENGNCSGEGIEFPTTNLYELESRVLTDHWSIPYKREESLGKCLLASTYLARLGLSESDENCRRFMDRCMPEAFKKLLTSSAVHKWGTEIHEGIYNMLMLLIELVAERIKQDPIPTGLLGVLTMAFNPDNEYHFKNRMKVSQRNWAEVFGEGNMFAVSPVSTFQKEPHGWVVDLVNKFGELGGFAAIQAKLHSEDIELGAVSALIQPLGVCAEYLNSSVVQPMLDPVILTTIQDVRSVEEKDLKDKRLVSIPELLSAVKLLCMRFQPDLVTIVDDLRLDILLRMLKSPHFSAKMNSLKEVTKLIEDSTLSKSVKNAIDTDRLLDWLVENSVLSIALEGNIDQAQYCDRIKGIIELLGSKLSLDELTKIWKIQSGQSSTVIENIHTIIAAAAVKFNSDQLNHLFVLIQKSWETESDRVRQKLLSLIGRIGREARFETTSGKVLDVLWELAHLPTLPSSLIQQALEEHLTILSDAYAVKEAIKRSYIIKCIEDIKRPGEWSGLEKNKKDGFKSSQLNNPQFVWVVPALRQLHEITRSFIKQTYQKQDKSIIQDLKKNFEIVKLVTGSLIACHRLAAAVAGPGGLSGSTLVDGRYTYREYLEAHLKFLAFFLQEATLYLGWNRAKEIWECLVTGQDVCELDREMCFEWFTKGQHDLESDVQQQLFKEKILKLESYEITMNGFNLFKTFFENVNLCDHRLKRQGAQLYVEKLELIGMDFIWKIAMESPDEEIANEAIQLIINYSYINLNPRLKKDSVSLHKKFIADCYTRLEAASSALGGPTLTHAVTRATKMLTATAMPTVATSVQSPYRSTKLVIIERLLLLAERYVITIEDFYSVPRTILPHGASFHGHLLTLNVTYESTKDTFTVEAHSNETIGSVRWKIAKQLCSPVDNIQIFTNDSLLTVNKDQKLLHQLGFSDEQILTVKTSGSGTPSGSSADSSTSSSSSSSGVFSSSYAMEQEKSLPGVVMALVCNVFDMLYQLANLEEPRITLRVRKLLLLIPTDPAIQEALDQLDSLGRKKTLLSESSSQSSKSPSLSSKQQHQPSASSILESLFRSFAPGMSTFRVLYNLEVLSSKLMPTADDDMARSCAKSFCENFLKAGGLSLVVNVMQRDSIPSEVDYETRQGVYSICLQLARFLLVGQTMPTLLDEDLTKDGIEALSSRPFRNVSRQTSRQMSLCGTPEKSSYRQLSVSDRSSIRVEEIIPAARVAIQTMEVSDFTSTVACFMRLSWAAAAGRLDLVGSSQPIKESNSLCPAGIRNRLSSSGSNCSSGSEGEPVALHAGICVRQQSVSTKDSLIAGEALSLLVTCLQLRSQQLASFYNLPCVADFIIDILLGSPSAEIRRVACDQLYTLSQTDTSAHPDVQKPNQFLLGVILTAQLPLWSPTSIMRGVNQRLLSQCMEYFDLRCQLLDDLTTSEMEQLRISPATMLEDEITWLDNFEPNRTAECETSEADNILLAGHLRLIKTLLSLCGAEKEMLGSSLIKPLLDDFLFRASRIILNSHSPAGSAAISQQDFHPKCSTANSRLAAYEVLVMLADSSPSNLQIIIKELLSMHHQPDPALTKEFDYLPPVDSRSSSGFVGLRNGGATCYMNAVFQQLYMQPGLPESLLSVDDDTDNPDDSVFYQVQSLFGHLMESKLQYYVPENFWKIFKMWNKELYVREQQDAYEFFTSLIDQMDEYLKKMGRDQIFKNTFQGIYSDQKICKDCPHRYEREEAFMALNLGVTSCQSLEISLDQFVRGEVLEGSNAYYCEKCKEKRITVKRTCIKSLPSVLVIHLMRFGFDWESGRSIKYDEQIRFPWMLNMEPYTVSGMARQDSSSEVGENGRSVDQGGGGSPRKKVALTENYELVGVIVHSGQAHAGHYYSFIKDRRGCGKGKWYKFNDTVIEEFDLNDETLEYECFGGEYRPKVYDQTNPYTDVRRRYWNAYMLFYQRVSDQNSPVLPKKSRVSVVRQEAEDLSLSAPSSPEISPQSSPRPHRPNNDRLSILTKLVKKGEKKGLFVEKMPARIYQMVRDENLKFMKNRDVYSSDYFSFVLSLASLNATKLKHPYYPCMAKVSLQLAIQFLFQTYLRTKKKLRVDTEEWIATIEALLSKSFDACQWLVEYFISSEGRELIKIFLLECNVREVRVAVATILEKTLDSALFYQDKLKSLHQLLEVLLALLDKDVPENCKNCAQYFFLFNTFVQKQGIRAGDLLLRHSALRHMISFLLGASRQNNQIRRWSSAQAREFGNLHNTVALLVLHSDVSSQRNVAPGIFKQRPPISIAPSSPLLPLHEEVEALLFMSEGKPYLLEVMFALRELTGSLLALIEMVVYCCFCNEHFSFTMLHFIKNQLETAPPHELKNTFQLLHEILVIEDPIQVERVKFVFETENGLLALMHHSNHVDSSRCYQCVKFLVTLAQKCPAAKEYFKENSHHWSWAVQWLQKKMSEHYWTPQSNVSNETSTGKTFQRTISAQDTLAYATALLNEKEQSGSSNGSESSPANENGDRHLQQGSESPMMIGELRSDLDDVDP

Cl.O=C(CCl)NC1(c2ncccn2)CCC1
inactive: USP19 0.0868 | USP22 0.221 | USP24 0.06 | USP25 -0.18 | USP28 -0.0581

Source: the supplement of paper PMC11732987, “Enantioselective OTUD7B fragment discovery through chemoproteomics screening and high-throughput optimisation” (Communications Chemistry, 2025)
